Drawing on PubChem BioAssay (NCATS), this text covers outcome and Potency for seven compounds.

SMILES strings stand for the structures. Inconclusive results are not listed. Active and inactive are the calls of the source. Unless noted, calls come from the whole dose curve; as a rule, active = well fitted curve in the direction sought with a large enough effect; inconclusive = small, poorly fitted or top-dose-only effect, or another doubt; inactive = no such curve, though single readings can be large; an effect the other way counts as inactive or inconclusive.

In experiment [1] the target is Ferritin light chain (Equus caballus) (UniProt P02791). As to the kind of experiment: qHTS Validation Assay for Identification of Novel General Anesthetics (AID 2323). Note: series mostly up to about 77 µM. Summed up: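 10 uM horse-spleen apoferritin + 1-AMA (50% saturated, PBS); cpd pin-transferred, 10 min RT. Ex 380/Em 535 nm endpoint. Activity normalized between free 1-AMA and 1-AMA/apoferritin; 4-parameter Hill fit of concentration-response.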
On the technique in general: qHTS replaces the single test concentration by a dilution series.

A short description of experiment [2]: Cytometric Cell-Based qHTS for Inhibitors of the mTORC1 Signaling Pathway in MEF (Tsc2-/-, p53-/-) Cells (AID 2660).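 Note: Tsc2 and p53 null MEFs carrying empty vector with compound for 24 h; percent of cells above a phospho-rpS6 to PI ratio cutoff in each well; series mostly up to about 38 µM.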 Summed up: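 Immunofluorescence qHTS of rpS6 Ser235/236 phosphorylation: MEFs (Tsc2-/-, p53-/-) treated 24 h, 37 C, in DMEM + 10% FBS. Alexa-488 signal normalized to PI count, referenced to rapamycin (7.5 nM) and DMSO; PI cell number recorded for viability.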

Experiment [3] in a line: High Content Imaging Cell-Based qHTS for Inhibitors of the mTORC1 Signaling Pathway in MEF (Tsc2-/-, p53-/-) Cells (AID 2666).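 Note: percent of cells scored positive for phospho-rpS6 Ser235/236 immunostaining by imaging.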 A digest of the protocol: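 MEF Tsc2-/- p53-/- (empty vector), DMEM/10% FBS; cpd 24 h 37 °C; PFA fix, Alexa-488 p-rpS6 S235/236 Ab, Hoechst; imaged; rapamycin-defined inhibition; % positive cells/well.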
A short description of experiment [4]: High Content Imaging Cell-Based qHTS for Inhibitors of the mTORC1 Signaling Pathway in MEF Cells (AID 2667).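 Note: Tsc2-/- p53-/- MEFs stably re-expressing wild-type Tsc2 exposed 24 h; series mostly up to about 38 µM.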 Summed up:
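Read-out is the share of phospho-rpS6-positive cells per well, from Hoechst-normalized Alexa-488 Ser235/236 staining imaged on IN Cell. Cells: WT Tsc2-expressing Tsc2-/-, p53-/- MEFs exposed to compound for 24 hrs.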

A short description of experiment [5]: Cytometry Cell-Based qHTS for Inhibitors of the mTORC1 Signaling Pathway in MEF cells (AID 2668).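 Note: Tsc2-/- p53-/- mouse embryonic fibroblasts stably re-expressing wild-type Tsc2; percent cells positive for phospho-rpS6 Ser235/236 relative to propidium iodide stain; series mostly up to about 38 µM.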 Summed up:
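Read-out: phospho-rpS6 Ser235/236 immunofluorescence normalized to propidium iodide intensity, scored as % active cells against a rapamycin (7.5 nM) threshold. Cells: Tsc2-/-, p53-/- MEFs stably expressing WT Tsc2, compound-treated 24 hrs at 37 degree Celsius.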

A short description of experiment [6]: Validation screen for small molecules that induce DNA re-replication in MCF 10A normal breast cells (AID 463097). Note: nearly all actives have a fitted effect of over 60% in size. Summed up: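 250 MCF 10A cells/well; compound pin-transferred; 48 hr, 37 C, 5% CO2; Hoechst 40 min; imaged 405/500-530 nm. Hits = more high-intensity nuclei.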
Experiment [7] addresses Ubiquitin carboxyl-terminal hydrolase 2 (Homo sapiens) (UniProt O75604). The experiment is described as follows: qHTS Validation Assay for Inhibitors of Ubiquitin-specific Protease USP2a Using CHOP2 as the Reporter (AID 463106). Summed up:
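Fluorescence read-out at Ex 485nm/Em 531nm after 60min RT, following addition of 25nM Ub-CHOP2 plus 25nM reporter substrate to USP2 core (10nM) pretreated 30min with compound. Data normalized to NEM full inhibition; concentration-response curves fitted.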

The target of experiment [8] is DNA polymerase III PolC-type (Bacillus subtilis (strain 168)) (UniProt P13267). The experiment is described as follows: qHTS Validation Assay for the Inhibitors of DNA Replication in Gram-Positive Bacteria (AID 485295).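 Note: reconstituted holoenzyme with PolC plus beta clamp SSB and primase; PicoGreen fluorescence of double-stranded DNA made on primed circular M13 template; series mostly up to about 57 µM.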 Summed up:
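PicoGreen fluorescence (ex 480–485/em 535–540 nm) reports dsDNA synthesized on ssM13Gori template with dNTPs/NTPs. Enzyme: holoenzyme rebuilt from purified PolC, beta subunit, SSB and primase. Compound preincubated before substrate addition; RT throughout.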

In experiment [9] the target is Tumor susceptibility gene 101 protein (Homo sapiens) (UniProt Q99816). The experiment is described as follows: qHTS Validation Assay for Iinhibitors of HIV-1 Budding by Blocking the Interaction of PTAP/TSG101 (AID 485342; calls by dose curve). Summed up:
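FP read-out: FITC-PTAP peptide, 50 nM final, binding Tsg101 binding domain, 10 uM final; 20 min r.t.; 10 mM HEPES pH 7.5, 0.15 M NaCl, 0.01% Tween 20, 3 mM EDTA, 0.1 mM TCEP.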

Experiment [10] is described as follows: qHTS Validation Assay to Find Inhibitors of Chronic Active B-Cell Receptor Signaling (AID 485345; active = well fitted curve in the direction sought with a large enough effect in the main read-out, with a control signal flat, not every such curve was filed as active). Summed up: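 TMD8 ABC-DLBCL cells stably carrying doxycycline-inducible IkappaBalpha–green luciferase fusion plus unfused red luciferase; compounds 46 uM to 3 nM, 4 h at 37C with doxycycline. Corrected green/red luminescence ratio normalized to 10 uM MG-132 and basal cell wells; curves fitted.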

In experiment [11] the target is Beta-2 adrenergic receptor (Homo sapiens) (UniProt P07550). The experiment is described as follows: qHTS validation assay of beta-arrestin-biased ligands of beta2-adrenergic receptor (AID 485366). A digest of the protocol: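 Agonism was measured as beta-arrestin recruitment to recombinant beta2-AR, releasing tTA to drive luciferase. Cells were exposed for 18 hr at 37 degrees C to a series up to 46 microM. %Activity from corrected luminescence gave concentration-response curves.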

The target in experiment [12] is ATP-dependent 6-phosphofructokinase (Trypanosoma brucei brucei) (UniProt O15648). As to the kind of experiment: qHTS Validation Assay to Find Inhibitors of T. brucei phosphofructokinase (AID 485368). Particulars: outcome: dose series up to 57.5 µM. Summed up: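 ADP-Glo luminescence, two-step: residual ATP depleted, then ADP converted to ATP for luciferase. Enzyme 1.25 nM, F6P 0.5 mM, ATP 0.1 mM, pH 8.0 TEA buffer, 45 min RT. Curves fitted and classed by quality and efficacy.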

A short description of experiment [13]: Quantitative high throughput screen for delayed death inhibitors of the malarial parasite plastid, 96 hour incubation (AID 488745). Note: nearly all actives have a fitted effect of over 70% in size. Note: potency is the fitted concentration of half-maximal effect. A digest of the protocol:
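Decreased firefly luciferase luminescence indicates inhibited growth of reporter-integrated P. falciparum after two generations (96 h, 37 C, 5% CO2). Infected erythrocytes at 0.1% parasitemia, 2% hematocrit, in Albumax-supplemented RPMI 1640.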

Experiment [14] deals with Thioredoxin reductase 1, cytoplasmic (Rattus norvegicus) (UniProt O89049). As to the kind of experiment: qHTS Assay for Inhibitors of Mammalian Selenoprotein Thioredoxin Reductase 1 (TrxR1) (AID 488773).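 Note: drop in NADPH fluorescence over an 8 min run after selenite addition; series mostly up to about 57 µM; nearly all actives have a fitted effect of over 40% in size.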 The conditions noted are these: Potency: inhibition. Summed up: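 Inhibition is scored from the loss of NADPH fluorescence between first and last reads of an 8-min kinetic run. Selenite (400 uM) was the substrate, added after 15 min compound preincubation at room temperature.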

The target in experiment [15] is Flap endonuclease 1 (Homo sapiens) (UniProt P39748). As to the kind of experiment: qHTS Validation Assay for the Inhibitors of Human Flap endonuclease 1 (FEN1) (AID 488816). Summed up:
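Enzyme reagent 10 nM; cpds pinned; 15 min RT preinc.; substrate 50 nM final; reads t=0 and 15 min; no-enzyme buffer wells as neg. control; normalized data, 4-parameter Hill fit.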

Experiment [16] deals with ATP-dependent DNA helicase Q1 (Homo sapiens) (UniProt P46063). The experiment is described as follows: qHTS Validation Assay for Inhibitors of RecQ-Like Dna Helicase 1 (RECQ1) (AID 2353). Summed up: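 RECQ1T1 50 nM; forked duplex (20 bp + 30-nt ss tails) 200 nM, ATP 2 mM final; pH 8.0, 2 mM MgCl2, 2.5 ug/ml poly(dI-dC); 15 min compound preincubation; discontinuous kinetic read over 2 h at RT.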

Experiment [17] addresses M-phase phosphoprotein 8 (Homo sapiens) (UniProt Q99549). The experiment is described as follows: qHTS Validation Assay for Inhibitors for MPP8 Chromodomain Interactions with Methylated Histone Tails (AID 488949). Note: nearly all actives have a fitted effect of over 55% in size. Note: potency is the fitted concentration of half-maximal effect. Summed up:
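AlphaScreen read-out: streptavidin donor and nickel chelate acceptor beads (final 10 ug/mL), 30 min in the dark at RT. Complex of 50 nM MPP8 and 50 nM b-H3(1-18)K9me3 peptide had been exposed to compounds for 30 min beforehand.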

For experiment [18], the target named is Thioredoxin reductase 1, cytoplasmic (Rattus norvegicus) (UniProt O89049). As to the kind of experiment: qHTS Assay for Substrates of Mammalian Selenoprotein Thioredoxin Reductase 1 (TrxR1) (AID 488772).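 Note: series mostly up to about 57 µM; a drop in NADPH fluorescence below the no-compound background marks a TrxR1 substrate.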 Summed up: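 In this dual-purpose format, potential substrates are identified from the first fluorescence read after selenite addition, not from the 8-minute delta. Rat enzyme is preincubated with NADPH and then with compound at ~22 deg C.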

The nature of experiment [19]: Quantitative high throughput screen for delayed death inhibitors of the malarial parasite plastid, 48 hour incubation (AID 488752). Note: nearly all actives have a fitted effect of over 65% in size. A digest of the protocol:
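One-generation (48 h) growth assay: a decrease in luciferase signal from an integrated reporter in P. falciparum-infected red cells (0.1% parasitemia, 2% hematocrit) after compound exposure at 37 C indicates parasite inhibition.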

For experiment [20], the target named is RecQ-like DNA helicase BLM (Homo sapiens) (UniProt P54132). The experiment is described as follows: qHTS Validation Assay for Inhibitors of Bloom's syndrome helicase (BLM) (AID 2364). Summed up:
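50 nM BLM preincubated 15 min at room temperature with compound in pH 8.0 Tris buffer containing 2.5 ug/ml poly(dI-dC); started with 200 nM TAMRA/BHQ-2 forked duplex and 2 mM ATP (final). Unwinding read as TAMRA fluorescence increase, two reads 2 h apart.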

Chain of DNA polymerase III PolC-type (Bacillus subtilis (strain 168)) (P13267 whole entry, looked up): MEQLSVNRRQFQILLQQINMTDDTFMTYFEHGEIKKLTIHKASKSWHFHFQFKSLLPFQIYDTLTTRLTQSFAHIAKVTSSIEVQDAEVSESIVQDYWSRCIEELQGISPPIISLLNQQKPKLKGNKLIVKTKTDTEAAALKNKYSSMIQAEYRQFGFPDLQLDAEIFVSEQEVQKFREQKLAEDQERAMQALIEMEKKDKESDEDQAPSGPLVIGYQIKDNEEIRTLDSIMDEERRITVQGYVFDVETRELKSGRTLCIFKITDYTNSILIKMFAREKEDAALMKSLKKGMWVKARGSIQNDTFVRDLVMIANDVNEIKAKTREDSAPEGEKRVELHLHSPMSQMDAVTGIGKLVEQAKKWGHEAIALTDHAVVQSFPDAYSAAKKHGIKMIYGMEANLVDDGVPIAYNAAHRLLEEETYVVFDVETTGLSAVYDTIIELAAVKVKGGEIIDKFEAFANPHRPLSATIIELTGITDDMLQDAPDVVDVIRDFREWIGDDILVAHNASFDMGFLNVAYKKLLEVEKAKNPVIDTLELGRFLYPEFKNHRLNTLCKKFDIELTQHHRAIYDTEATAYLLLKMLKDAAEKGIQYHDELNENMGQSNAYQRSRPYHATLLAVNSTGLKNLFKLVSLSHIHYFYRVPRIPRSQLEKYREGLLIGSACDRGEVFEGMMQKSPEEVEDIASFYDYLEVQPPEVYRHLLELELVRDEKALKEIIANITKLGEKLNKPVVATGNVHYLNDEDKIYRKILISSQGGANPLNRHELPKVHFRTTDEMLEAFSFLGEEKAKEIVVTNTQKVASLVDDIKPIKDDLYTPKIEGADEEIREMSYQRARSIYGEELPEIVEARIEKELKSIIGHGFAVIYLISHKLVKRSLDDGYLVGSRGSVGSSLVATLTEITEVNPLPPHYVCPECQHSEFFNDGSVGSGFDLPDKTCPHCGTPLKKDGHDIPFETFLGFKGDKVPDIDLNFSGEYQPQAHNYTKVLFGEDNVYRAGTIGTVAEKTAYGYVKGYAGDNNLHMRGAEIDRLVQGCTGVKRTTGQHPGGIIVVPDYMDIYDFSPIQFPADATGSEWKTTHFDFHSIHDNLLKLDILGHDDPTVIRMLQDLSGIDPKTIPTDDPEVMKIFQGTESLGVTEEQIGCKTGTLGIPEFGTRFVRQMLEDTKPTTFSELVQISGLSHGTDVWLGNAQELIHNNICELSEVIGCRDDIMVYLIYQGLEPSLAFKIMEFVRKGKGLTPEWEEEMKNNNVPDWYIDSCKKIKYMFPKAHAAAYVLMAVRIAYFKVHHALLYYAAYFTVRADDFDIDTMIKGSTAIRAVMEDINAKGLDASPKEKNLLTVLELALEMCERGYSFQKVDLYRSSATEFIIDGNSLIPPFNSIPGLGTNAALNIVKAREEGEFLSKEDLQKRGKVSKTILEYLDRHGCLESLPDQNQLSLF
Chain of Ferritin light chain (Equus caballus) (P02791 2-175 limits assumed): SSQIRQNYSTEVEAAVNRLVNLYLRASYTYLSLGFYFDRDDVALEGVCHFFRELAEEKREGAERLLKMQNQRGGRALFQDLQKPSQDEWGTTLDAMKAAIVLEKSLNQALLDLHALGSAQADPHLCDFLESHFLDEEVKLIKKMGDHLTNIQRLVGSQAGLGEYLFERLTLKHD
Chain of Beta-2 adrenergic receptor (Homo sapiens) (P07550 whole entry, looked up): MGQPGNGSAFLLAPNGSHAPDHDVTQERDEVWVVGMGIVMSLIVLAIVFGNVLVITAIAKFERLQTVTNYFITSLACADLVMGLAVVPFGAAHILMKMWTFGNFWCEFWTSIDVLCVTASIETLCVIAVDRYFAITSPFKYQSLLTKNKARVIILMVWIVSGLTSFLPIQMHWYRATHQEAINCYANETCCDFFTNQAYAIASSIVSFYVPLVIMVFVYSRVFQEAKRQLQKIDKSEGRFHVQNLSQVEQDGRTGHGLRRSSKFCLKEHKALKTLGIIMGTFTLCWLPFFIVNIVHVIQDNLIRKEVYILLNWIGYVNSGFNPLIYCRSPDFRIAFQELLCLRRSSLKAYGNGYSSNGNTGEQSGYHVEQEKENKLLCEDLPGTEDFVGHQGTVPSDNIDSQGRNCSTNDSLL
Chain of Thioredoxin reductase 1, cytoplasmic (Rattus norvegicus) (O89049 whole entry, looked up): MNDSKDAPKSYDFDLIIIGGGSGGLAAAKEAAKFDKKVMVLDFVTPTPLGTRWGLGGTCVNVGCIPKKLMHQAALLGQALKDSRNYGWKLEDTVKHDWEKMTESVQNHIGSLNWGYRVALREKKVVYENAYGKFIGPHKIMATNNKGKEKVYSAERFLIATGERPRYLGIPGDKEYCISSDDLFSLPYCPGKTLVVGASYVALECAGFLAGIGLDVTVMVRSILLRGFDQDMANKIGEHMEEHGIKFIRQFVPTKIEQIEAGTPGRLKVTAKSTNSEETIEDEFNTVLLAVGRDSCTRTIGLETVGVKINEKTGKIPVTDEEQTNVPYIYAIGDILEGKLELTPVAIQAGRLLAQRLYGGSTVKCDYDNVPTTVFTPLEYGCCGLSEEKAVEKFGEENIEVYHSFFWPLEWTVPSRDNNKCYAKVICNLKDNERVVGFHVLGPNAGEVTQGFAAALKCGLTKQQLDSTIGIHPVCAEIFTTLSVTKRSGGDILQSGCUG
Chain of Flap endonuclease 1 (Homo sapiens) (P39748 whole entry, looked up): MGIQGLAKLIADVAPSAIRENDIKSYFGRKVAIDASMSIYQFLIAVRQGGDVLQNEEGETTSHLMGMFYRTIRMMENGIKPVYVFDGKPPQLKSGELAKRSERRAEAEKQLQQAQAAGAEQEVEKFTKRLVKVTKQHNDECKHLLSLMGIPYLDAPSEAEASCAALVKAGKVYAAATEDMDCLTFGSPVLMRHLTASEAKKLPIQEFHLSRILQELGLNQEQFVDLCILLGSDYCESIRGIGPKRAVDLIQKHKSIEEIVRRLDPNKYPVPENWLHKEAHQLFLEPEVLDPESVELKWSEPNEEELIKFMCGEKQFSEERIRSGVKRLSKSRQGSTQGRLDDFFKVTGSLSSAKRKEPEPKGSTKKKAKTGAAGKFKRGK
Chain of M-phase phosphoprotein 8 (Homo sapiens) (Q99549 whole entry, looked up): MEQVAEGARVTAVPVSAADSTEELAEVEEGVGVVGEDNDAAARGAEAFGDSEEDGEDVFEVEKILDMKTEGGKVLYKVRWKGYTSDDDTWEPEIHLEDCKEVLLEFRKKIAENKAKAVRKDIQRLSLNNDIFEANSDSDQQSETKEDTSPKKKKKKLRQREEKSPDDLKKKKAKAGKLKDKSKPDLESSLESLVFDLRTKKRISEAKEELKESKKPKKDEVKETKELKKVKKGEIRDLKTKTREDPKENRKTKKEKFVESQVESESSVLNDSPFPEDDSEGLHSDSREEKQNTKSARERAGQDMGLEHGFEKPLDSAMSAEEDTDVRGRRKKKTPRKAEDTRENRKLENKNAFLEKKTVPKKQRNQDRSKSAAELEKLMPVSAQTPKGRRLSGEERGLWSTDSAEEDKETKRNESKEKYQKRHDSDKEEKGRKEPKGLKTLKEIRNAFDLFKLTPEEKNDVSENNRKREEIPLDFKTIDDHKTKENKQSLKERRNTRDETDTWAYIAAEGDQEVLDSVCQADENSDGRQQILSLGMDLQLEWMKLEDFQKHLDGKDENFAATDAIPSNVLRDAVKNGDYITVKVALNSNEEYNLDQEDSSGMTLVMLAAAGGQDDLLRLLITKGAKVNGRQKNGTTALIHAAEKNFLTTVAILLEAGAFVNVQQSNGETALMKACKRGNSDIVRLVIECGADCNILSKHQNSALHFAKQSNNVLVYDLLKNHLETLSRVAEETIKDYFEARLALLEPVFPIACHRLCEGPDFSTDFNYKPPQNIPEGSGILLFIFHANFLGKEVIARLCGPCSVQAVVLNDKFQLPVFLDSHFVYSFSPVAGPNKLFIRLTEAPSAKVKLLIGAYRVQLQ
Chain of Tumor susceptibility gene 101 protein (Homo sapiens) (Q99816 whole entry, looked up, the tested form may be a part): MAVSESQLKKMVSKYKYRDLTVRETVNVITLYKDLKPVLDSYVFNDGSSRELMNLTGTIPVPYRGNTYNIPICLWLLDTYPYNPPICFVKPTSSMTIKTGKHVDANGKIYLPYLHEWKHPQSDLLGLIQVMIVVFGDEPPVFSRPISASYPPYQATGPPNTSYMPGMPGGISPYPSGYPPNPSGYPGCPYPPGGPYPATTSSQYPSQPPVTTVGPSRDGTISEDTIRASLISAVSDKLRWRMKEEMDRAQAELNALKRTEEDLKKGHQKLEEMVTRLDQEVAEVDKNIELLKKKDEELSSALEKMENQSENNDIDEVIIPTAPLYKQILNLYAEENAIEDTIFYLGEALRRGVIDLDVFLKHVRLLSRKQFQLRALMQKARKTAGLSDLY
Chain of Ubiquitin carboxyl-terminal hydrolase 2 (Homo sapiens) (O75604 whole entry, looked up): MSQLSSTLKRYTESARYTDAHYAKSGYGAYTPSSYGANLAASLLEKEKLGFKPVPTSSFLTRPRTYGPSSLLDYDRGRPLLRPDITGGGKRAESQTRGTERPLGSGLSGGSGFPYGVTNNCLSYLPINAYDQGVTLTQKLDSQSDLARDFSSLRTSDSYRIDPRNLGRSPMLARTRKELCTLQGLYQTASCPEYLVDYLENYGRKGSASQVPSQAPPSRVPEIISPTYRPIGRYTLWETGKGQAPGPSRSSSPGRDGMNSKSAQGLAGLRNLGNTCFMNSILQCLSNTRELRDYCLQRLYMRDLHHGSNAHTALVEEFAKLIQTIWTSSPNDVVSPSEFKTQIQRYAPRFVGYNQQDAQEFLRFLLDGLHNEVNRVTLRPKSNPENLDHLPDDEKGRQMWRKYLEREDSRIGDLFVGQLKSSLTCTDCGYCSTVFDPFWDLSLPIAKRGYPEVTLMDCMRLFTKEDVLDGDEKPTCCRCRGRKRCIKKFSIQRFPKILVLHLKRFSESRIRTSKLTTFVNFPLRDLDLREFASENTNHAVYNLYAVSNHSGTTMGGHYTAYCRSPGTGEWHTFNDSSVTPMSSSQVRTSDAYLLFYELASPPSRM

`CC(=O)Oc1cc(C(C)C)c(OCCN(C)C)cc1C`: the compound was classed as inactive in [1], in experiment [2], in experiment [7], in experiment [9], in [11] and in [12]. In addition, the Potency entry in experiment [3], in experiment [4], in [5], in experiment [6], in experiment [8] and in experiment [10] was “inactive” in each case. In addition, the Potency entry in experiment [13], in [14] and in experiment [15] was “inactive” in each case.

As to `O=C1NCN(c2ccccc2)C12CCN(CCCC(c1ccc(F)cc1)c1ccc(F)cc1)CC2`, the compound was called inactive in experiment [1], in [7], in [9], in experiment [11] and in experiment [12]. Besides, the Potency result in experiment [16], in [14] and in [15] was “inactive” throughout. Also, the Potency in experiment [17] is 14.1 µM (active).

As for `CCN(CC)CCNC(=O)c1cc(S(C)(=O)=O)ccc1OC`, the outcome in experiment [1], in experiment [2], in [7], in [9], in experiment [11] and in experiment [18] was inactive. In addition, the Potency entry in experiment [3], in experiment [4], in experiment [5], in experiment [6], in experiment [8] and in experiment [10] was “inactive” each time. Further, the Potency entry in experiment [13], in experiment [14], in [15] and in experiment [17] was “inactive” each time.

Consider `C[N+](C)(C)CCOC(=O)CCC(=O)OCC[N+](C)(C)C`, for which the compound was called inactive in [1], in [2], in experiment [7], in experiment [9], in experiment [11] and in experiment [18]. Moreover, the Potency result in experiment [3], in [4], in [5], in experiment [6], in experiment [8] and in [10] was “inactive” throughout. The Potency entry in [13], in experiment [19], in [14] and in experiment [15] was “inactive” in each case.

As to `Cc1ccc(/C(=C\CN2CCCC2)c2ccccn2)cc1`, the result in [1], in [2], in experiment [7], in experiment [9] and in experiment [18] was inactive. For the same compound, the Potency entry in [3], in [4], in experiment [5], in [8], in [10] and in experiment [13] was “inactive” each time. Also, the Potency entry in experiment [19] and in experiment [14] was “inactive” each time.

Consider `FC(F)(F)c1ccccc1-n1ccnc1`, for which the compound was called inactive in experiment [1], in [2], in experiment [7], in [9], in experiment [11] and in experiment [18]. Besides, the Potency entry in experiment [20], in experiment [3], in [4], in [5], in experiment [6] and in experiment [10] was “inactive” throughout. Besides, the Potency result in experiment [19], in [14] and in experiment [15] was “inactive” in each case.

`NC(N)=NC(=O)Cc1c(Cl)cccc1Cl`: the call in experiment [1], in [2], in [7], in experiment [9] and in [11] was inactive. The Potency entry in [3], in experiment [4], in experiment [5], in [8], in [14] and in experiment [15] was “inactive” throughout. For the same compound, the Potency result in [17] was “inactive”. In addition, in experiment [13], the Potency was 5.22 µM (active).
